The text below walks through data of PubChem BioAssay (NCI).

Each structure is given as a SMILES string. The panel holds about 83,000 compounds, 20% with a hit somewhere; the sample as a whole holds those more often.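 Single-concentration screen, 48 h exposure, 96-well plates. Endpoint: percent growth. Below 10 = active.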 Calls of active or inactive are those of the source.

For this assay, the system named is MDA-MB-468 breast. Kind of assay: NCI-60 one-dose screen, 48 h (100 = growth as untreated, 0 = no growth, -100 = all killed). The conditions noted are these: 10 µM unless noted.
Turning to `O=C(/C=C/c1cccc(O)c1)c1cccc(-n2cc(-c3ccc(Cl)cc3)[nH]c2=O)c1`, the growth is 37.6% (inactive). With `FC(F)(F)c1ccccc1-c1cn2c(ccc3ccccc32)n1` the figure was 105% (inactive).

As to `CS(=O)(=O)N1CCN(Cc2cc3nc(-c4cccc5[nH]ncc45)nc(N4CCOCC4)c3s2)CC1`, the growth is -19.6% (active). The value for `COc1ccc(/C=C2\C(=O)N(C(=O)c3csc(NC(C)=O)n3)N=C2C)cc1` was 112% (inactive); that for `O=C1C(=O)c2cc([N+](=O)[O-])ccc2-c2ccccc21` was -96.2% (active); that for `COC(=O)c1c(C)[nH]c(/C=C2\N=C(c3ccc[nH]3)C=C2OC)c1C` was -69.4% (active). `Cc1ccc(S(=O)(=O)N(CC[C@@H]2C[C@H]2c2cc3ccccc3o2)C(=O)NC2CCCCC2)cc1`: the growth is 95.3% (inactive).

In the case of `Nc1nc(N)c2c(n1)NC(c1ccc3c(c1)OCO3)CC(c1cccc(Nc3ccncc3)c1)=N2` (centres undefined), the growth was 62.7% (inactive).

`Clc1ccc(-c2nc(-c3c[nH]c4ncccc34)cs2)cc1`: the growth is 80.2% [100 µM] (inactive).

Turning to `O=C1C(=O)c2ccccc2C(O)=C1CCCc1ccc(C2CCCCC2)cc1`, the growth was 17.5% (inactive).

Consider `COc1cc(/C=C2\CN(C(=O)OC(C)(C)C)C/C(=C\c3ccc(O)c(OC)c3)C2=O)ccc1O`, for which the growth is 99.9% (inactive). With `COc1cc2c3c(c4c5ccccc5[nH]c4c2c(OC)c1OC)C(=O)N(CCN1CCOCC1)C3=O` the figure was 65.7% (inactive); with `N=C(N)c1ccc(-c2ccc(-c3cccs3)o2)cc1`, -40.5% (active). The value for `COc1ccc(/C=N/C2=C(C#N)C(c3ccc(N(C)C)cc3)c3ccc4ccccc4c3O2)cc1` (centres undefined) was 84.3% (inactive). The value for `COc1ccc(C(=O)c2sc3nc4c(c(C(F)(F)F)c3c2N)CN(C(C)=O)CC4)cc1OC` was 83.7% (inactive); that for `O=C(NOC(=O)c1ccccc1)c1ccccc1` was 105% (inactive); that for `CCCCC[C@@H]1Cc2cc(O)c(C(=O)O)c3c2[C@H](C[C@]2(OC[C@@H](CC(=O)[C@@](C)(CC)C(=O)OC)[C@@H]2C)O3)O1` was 110% (inactive). Regarding `COC(=O)[C@]12CC[C@@H](C)[C@H](C)[C@@H]1C1=CC[C@@H]3[C@@]4(C)C(C=O)=C[C@@](C)(COS(C)(=O)=O)C4=CC[C@@]3(C)[C@]1(C)CC2`, the growth was -59.8% (active). For the compound `O=C1/C(=C/c2ccc(C(F)(F)F)cc2)COc2ccc(O)cc21`, the growth is 100% (inactive).

Take `O=S=Nc1ccc([N+](=O)[O-])cc1`: the growth was 103% (inactive). The value for `CCN(CC)CCOc1ccc(C2=C(c3ccccc3)CCc3cc(OC)ccc32)cc1` was -44.2% (active). The value for `N#Cc1c(-c2ccccc2)cc(-c2ccccc2)n(CCCC(=O)NO)c1=O` was 33.3% (inactive); that for `CC1CC(C)S(=O)(=O)C1` (centres undefined) was 112% (inactive). The value for `Cn1c(=O)c2c(nc3n(-c4ccc(Cl)cc4Cl)c(Sc4nc(-c5ccccc5)c(C#N)c(=O)[nH]4)cn23)n(C)c1=O` was 60.5% (inactive); that for `COc1ccc(-c2nc(NC(=O)CS(=O)(=O)c3ccc(F)cc3)sc2C)cc1` was 32% (inactive); that for `Cc1ccccc1NC(=O)CN(C)C` was 107% (inactive). `COc1cc(-c2ccc[nH]2)[nH]c1/C=C1\N=C(C)C(CC(=O)OCC(C)(C)C)=C1C`: the growth is -79.2% (active). With `Nc1cc(-c2ccccc2)ccc1O` the figure was 93.5% (inactive); with `Cn1nccc1Nc1nccc(-c2ccn([C@H](CO)c3ccc(Cl)c(F)c3)c(=O)c2)n1`, 129% (inactive). The value for `O=S(=O)(NCCNc1nccc(-c2c(-c3cccc(O)c3)nc3sccn23)n1)c1ccc(F)cc1` was 64.8% (inactive). With `CCCC/C(=C\c1ccc(O)c(O)c1)C(=O)NC(Cc1ccccc1)C(=O)C(=O)NCCc1ccc(OC)cc1` (centres undefined) the figure was 93.2% (inactive); with `CC(C)COC(=O)COC(=O)OCCOCCOC(=O)OCC(=O)OCC(C)C`, 105% (inactive). Take `COc1cccc(C2C3=C(COC3=O)N(CCO)c3cc4c(cc32)CCC4)c1` (centres undefined): the growth was -51.6% (active). With `Nc1ncnc2c1c(-c1ccc(Oc3ccccc3)cc1)nn2C[C@@H]1SSC[C@@H]1O` the figure was -27.7% (active).

Regarding `Cc1cc(NS(=O)(=O)c2ccccc2)c(OS(=O)(=O)c2ccccc2)cc1C`, the growth is 102% (inactive). With `CC1CCC(C(C)C)C(NN)C1` (centres undefined) the figure was 110% (inactive).

Consider `Cc1cc2c(c(C)n1)CN(C(=O)Nc1nc(-c3cncs3)ccc1N)C2`, for which the growth was 110% (inactive). With `CC(C)(C)c1cc(/C=N\NC(=O)/C=C/C=C/c2ccc3c(c2)OCO3)c(O)c(C(C)(C)C)c1` the figure was 70.7% (inactive); with `CCCCCCCCCCCCc1ccc(C(=O)/C=C/C(=O)O)cc1`, -9.53% (active).
